# Assay results reported in PubChem BioAssay AID1159580 (chemical genetic matrix, 2015).
# Where “and” joins values, the source holds several entries; their conditions need not be identical. Identical values can stand only once. Screen size: about 5,500 compounds; about 2,000 (36%) were called active. About 18% were inconclusive and are not listed. No stated cut-off is given here; in the data, active means normalized growth mostly below about 0.91 (no sharp cut-off); inconclusive means no clear call, values can overlap the other calls; inactive means mostly above about 0.92. The list shows a part of the results. Where a structure was tested more than once in an assay, its records may differ in their call.
# Experiment: chemical genetic growth profiling, strain panel (AID 1159580);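 further: tested at 20 µM; growth read once vehicle control cultures reached saturation at 30 °C; 1 = growth at the plate median or of vehicle wells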
# Conditions: growth OD
smiles,measurement,setting,value
CCn1cc(C(=O)O)c(=O)c2ccc(C)nc21,normalized growth,"S. cerevisiae deletion strains, locus YKL009W, strain mrt4, stronger effect = lower value",0.91 (inactive)
same,normalized growth,"S. cerevisiae deletion strains, locus YKL068W, stronger effect = lower value",0.942 (inactive)
same,normalized growth,"S. cerevisiae deletion strains, locus YKL085W, strain MDH1 (second series), stronger effect = lower value",0.938 (inactive)
same,normalized growth,"S. cerevisiae deletion strains, locus YKL085W, strain MDH1, stronger effect = lower value",0.938 (inactive)
same,normalized growth,"S. cerevisiae deletion strains, locus YKL160W, strain elf1, stronger effect = lower value",0.976 (inactive)
same,normalized growth,"S. cerevisiae deletion strains, locus YKL190W, strain CNB1, stronger effect = lower value",0.933 (inactive)
same,normalized growth,"S. cerevisiae deletion strains, locus YKR001C, strain vps1, stronger effect = lower value",0.812 (active)
same,normalized growth,"S. cerevisiae deletion strains, locus YKR026C, strain gcn3, stronger effect = lower value",0.965 (inactive)
same,normalized growth,"S. cerevisiae deletion strains, locus YKR091W, strain srl3, stronger effect = lower value",0.926 (active)
same,normalized growth,"S. cerevisiae deletion strains, locus YLL001W, strain dnm1, stronger effect = lower value",0.946 (inactive)
same,normalized growth,"S. cerevisiae deletion strains, locus YLL026W, stronger effect = lower value",0.94 (inactive)
same,normalized growth,"S. cerevisiae deletion strains, locus YLL041C, strain sdh2, stronger effect = lower value",0.931 (inactive)
same,normalized growth,"S. cerevisiae deletion strains, locus YLR027C, strain aat2, stronger effect = lower value",0.942 (inactive)
same,normalized growth,"S. cerevisiae deletion strains, locus YLR039C, strain RIC1, stronger effect = lower value",0.447 (active)
same,normalized growth,"S. cerevisiae deletion strains, locus YLR058C, strain SHM2, stronger effect = lower value",0.921 (inactive)
same,normalized growth,"S. cerevisiae deletion strains, locus YLR102C, strain apc9, stronger effect = lower value",0.933 (inactive)
same,normalized growth,"S. cerevisiae deletion strains, locus YLR113W, strain HOG1, stronger effect = lower value",0.94 (inactive)
same,normalized growth,"S. cerevisiae deletion strains, locus YLR221C, strain rsa3, stronger effect = lower value",0.943 (inactive)
same,normalized growth,"S. cerevisiae deletion strains, locus YLR258W, strain gsy2, stronger effect = lower value",0.939 (inactive)
same,normalized growth,"S. cerevisiae deletion strains, locus YLR262C, strain YPT6 (second series), stronger effect = lower value",0.297 (active)
same,normalized growth,"S. cerevisiae deletion strains, locus YLR262C, strain YPT6, stronger effect = lower value",0.406 (active)
same,normalized growth,"S. cerevisiae deletion strains, locus YLR268W, strain sec22, stronger effect = lower value",0.868 (active)
same,normalized growth,"S. cerevisiae deletion strains, locus YLR320W, strain mms22, stronger effect = lower value",0.976 (inactive)
same,normalized growth,"S. cerevisiae deletion strains, locus YLR330W, strain CHS5, stronger effect = lower value",0.949 (inactive)
same,normalized growth,"S. cerevisiae deletion strains, locus YLR342W, strain FKS1 (second series), stronger effect = lower value",0.958 (inactive)
same,normalized growth,"S. cerevisiae deletion strains, locus YLR342W, strain FKS1, stronger effect = lower value",0.912 (inactive)
same,normalized growth,"S. cerevisiae deletion strains, locus YLR357W, strain rsc2, stronger effect = lower value",1.09 (inactive)
same,normalized growth,"S. cerevisiae deletion strains, locus YLR370C, strain arc18, stronger effect = lower value",0.943 (inactive)
same,normalized growth,"S. cerevisiae deletion strains, locus YLR371W, strain rom2, stronger effect = lower value",0.941 (inactive)
same,normalized growth,"S. cerevisiae deletion strains, locus YLR384C, strain iki3, stronger effect = lower value",0.926 (inactive)
same,normalized growth,"S. cerevisiae deletion strains, locus YLR418C, strain cdc73, stronger effect = lower value",0.852 (inactive)
same,normalized growth,"S. cerevisiae deletion strains, locus YML016C, strain PPZ1, stronger effect = lower value",0.887 (active)
same,normalized growth,"S. cerevisiae deletion strains, locus YML032C, strain rad52, stronger effect = lower value",0.883 (active)
same,normalized growth,"S. cerevisiae deletion strains, locus YML120C, strain ndi1, stronger effect = lower value",0.954 (inactive)
same,normalized growth,"S. cerevisiae deletion strains, locus YML124C, strain tub3, stronger effect = lower value",0.916 (active)
same,normalized growth,"S. cerevisiae deletion strains, locus YMR058W, strain fet3, stronger effect = lower value",0.943 (inactive)
same,normalized growth,"S. cerevisiae deletion strains, locus YMR078C, strain ctf18, stronger effect = lower value",0.927 (inactive)
same,normalized growth,"S. cerevisiae deletion strains, locus YMR125W, strain sto1, stronger effect = lower value",1.02 (inactive)
same,normalized growth,"S. cerevisiae deletion strains, locus YMR129W, stronger effect = lower value",0.941 (inactive)
same,normalized growth,"S. cerevisiae deletion strains, locus YMR205C, strain PFK2, stronger effect = lower value",0.986 (inactive)
same,normalized growth,"S. cerevisiae deletion strains, locus YMR223W, strain ubp8, stronger effect = lower value",0.947 (inactive)
same,normalized growth,"S. cerevisiae deletion strains, locus YMR231W, strain pep5, stronger effect = lower value",0.891 (active)
same,normalized growth,"S. cerevisiae deletion strains, locus YMR263W, strain SAP30, stronger effect = lower value",0.97 (inactive)
same,normalized growth,"S. cerevisiae deletion strains, locus YMR307W, strain GAS1, stronger effect = lower value",0.756 (inactive)
same,normalized growth,"S. cerevisiae deletion strains, locus YNL067W, strain RPL9B, stronger effect = lower value",0.949 (inactive)
same,normalized growth,"S. cerevisiae deletion strains, locus YNL071W, strain lat1, stronger effect = lower value",0.925 (inactive)
same,normalized growth,"S. cerevisiae deletion strains, locus YNL128W, strain TEP1, stronger effect = lower value",0.941 (inactive)
same,normalized growth,"S. cerevisiae deletion strains, locus YNL153C, strain GIM3, stronger effect = lower value",0.971 (inactive) and 1.01 (inactive)
same,normalized growth,"S. cerevisiae deletion strains, locus YNL175C, strain NOP13, stronger effect = lower value",0.944 (inactive)
same,normalized growth,"S. cerevisiae deletion strains, locus YNL183C, strain NPR1, stronger effect = lower value",0.911 (inactive)
same,normalized growth,"S. cerevisiae deletion strains, locus YNL197C, strain WHI3, stronger effect = lower value",0.939 (inactive)
same,normalized growth,"S. cerevisiae deletion strains, locus YNL209W, strain ssb2, stronger effect = lower value",0.929 (inactive)
same,normalized growth,"S. cerevisiae deletion strains, locus YNL224C, strain SQS1, stronger effect = lower value",0.944 (inactive)
same,normalized growth,"S. cerevisiae deletion strains, locus YNL233W, strain BNI4, stronger effect = lower value",0.994 (inactive)
same,normalized growth,"S. cerevisiae deletion strains, locus YNL248C, strain rpa49, stronger effect = lower value",0.984 (inactive)
same,normalized growth,"S. cerevisiae deletion strains, locus YNL250W, strain rad50, stronger effect = lower value",0.939 (inactive)
same,normalized growth,"S. cerevisiae deletion strains, locus YNL271C, strain bni1, stronger effect = lower value",0.864 (active)
same,normalized growth,"S. cerevisiae deletion strains, locus YNL298W, strain CLA4, stronger effect = lower value",0.871 (active)
same,normalized growth,"S. cerevisiae deletion strains, locus YNL307C, strain MCK1, stronger effect = lower value",0.955 (inactive)
same,normalized growth,"S. cerevisiae deletion strains, locus YNL322C, strain KRE1 (second series), stronger effect = lower value",0.983 (inactive)
same,normalized growth,"S. cerevisiae deletion strains, locus YNL322C, strain KRE1, stronger effect = lower value",0.933 (inactive) and 0.965 (inactive)
same,normalized growth,"S. cerevisiae deletion strains, locus YNR049C, strain mso1, stronger effect = lower value",0.937 (inactive)
same,normalized growth,"S. cerevisiae deletion strains, locus YNR052C, strain pop2, stronger effect = lower value",0.803 (active)
same,normalized growth,"S. cerevisiae deletion strains, locus YOL006C, strain TOP1, stronger effect = lower value",1.04 (inactive)
same,normalized growth,"S. cerevisiae deletion strains, locus YOL012C, strain htz1",0.496 (inactive)
same,normalized growth,"S. cerevisiae deletion strains, locus YOL147C, strain pex11, stronger effect = lower value",0.926 (active)
same,normalized growth,"S. cerevisiae deletion strains, locus YOR001W, strain rrp6, stronger effect = lower value",0.828 (active)
same,normalized growth,"S. cerevisiae deletion strains, locus YOR061W, strain CKA2, stronger effect = lower value",0.898 (inactive)
same,normalized growth,"S. cerevisiae deletion strains, locus YOR069W, strain VPS5, stronger effect = lower value",0.918 (active)
same,normalized growth,"S. cerevisiae deletion strains, locus YOR070C, strain gyp1, stronger effect = lower value",0.935 (inactive)
same,normalized growth,"S. cerevisiae deletion strains, locus YOR080W, strain dia2, stronger effect = lower value",0.927 (inactive)
same,normalized growth,"S. cerevisiae deletion strains, locus YOR083W, strain WHI5 (second series), stronger effect = lower value",0.968 (inactive)
same,normalized growth,"S. cerevisiae deletion strains, locus YOR083W, strain WHI5, stronger effect = lower value",0.935 (inactive)
same,normalized growth,"S. cerevisiae deletion strains, locus YOR106W, strain vam3, stronger effect = lower value",0.964 (inactive)
same,normalized growth,"S. cerevisiae deletion strains, locus YOR136W, strain idh2, stronger effect = lower value",0.969 (inactive)
same,normalized growth,"S. cerevisiae deletion strains, locus YOR144C, strain elg1, stronger effect = lower value",0.914 (active)
same,normalized growth,"S. cerevisiae deletion strains, locus YOR184W, strain ser1, stronger effect = lower value",0.882 (inactive)
same,normalized growth,"S. cerevisiae deletion strains, locus YOR231W, strain MKK1, stronger effect = lower value",0.888 (inactive)
same,normalized growth,"S. cerevisiae deletion strains, locus YOR265W, strain rbl2, stronger effect = lower value",0.93 (inactive)
same,normalized growth,"S. cerevisiae deletion strains, locus YOR270C, strain vph1, stronger effect = lower value",1.08 (inactive)
same,normalized growth,"S. cerevisiae deletion strains, locus YOR290C, strain snf2, stronger effect = lower value",0.962 (inactive)
same,normalized growth,"S. cerevisiae deletion strains, locus YOR316C, strain cot1, stronger effect = lower value",0.926 (inactive)
same,normalized growth,"S. cerevisiae deletion strains, locus YPL051W, strain arl3, stronger effect = lower value",0.903 (active)
same,normalized growth,"S. cerevisiae deletion strains, locus YPL055C, strain LGE1, stronger effect = lower value",1.05 (inactive) and 1.03 (inactive)
same,normalized growth,"S. cerevisiae deletion strains, locus YPL078C, strain atp4, stronger effect = lower value",0.927 (inactive)
same,normalized growth,"S. cerevisiae deletion strains, locus YPL106C, strain sse1, stronger effect = lower value",1.06 (inactive)
same,normalized growth,"S. cerevisiae deletion strains, locus YPL240C, strain hsp82, stronger effect = lower value",0.931 (inactive)
same,normalized growth,"S. cerevisiae deletion strains, locus YPL241C, strain CIN2, stronger effect = lower value",0.945 (inactive) and 0.927 (active)
same,normalized growth,"S. cerevisiae deletion strains, locus YPL256C, strain CLN2, stronger effect = lower value",0.993 (inactive)
same,normalized growth,"S. cerevisiae deletion strains, locus YPR119W, strain clb2, stronger effect = lower value",0.918 (active)
same,normalized growth,"S. cerevisiae deletion strains, locus YPR141C, strain kar3, stronger effect = lower value",0.954 (inactive)
same,normalized growth,"S. cerevisiae deletion strains, locus YPR163C, strain tif3, stronger effect = lower value",0.882 (active)
same,normalized growth,"S. cerevisiae deletion strains, locus YPR167C, strain met16, stronger effect = lower value",0.929 (inactive)
same,normalized growth,"S. cerevisiae deletion strains, strain wtn01, stronger effect = lower value",0.915 (inactive)
same,normalized growth,"S. cerevisiae strains, strain wild type, stronger effect = lower value",0.932 (inactive)
